Results published in PubChem BioAssay.
For part of these data: Results with a measured potency or affinity are listed apart. Calls of active or inactive are those of the source.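 The calls were made as follows, unless noted: active = fluorescence ratio normalized to control raised more than 50% in primary screen plus both repeat runs; inactive = the rest.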

What was measured:
[1] = tested on: TRPC4 beta (transient receptor potential cation channel C4), mouse; assay: TRPC4 cation channel opening, retest – cell-based, Fluo4 calcium, HEK293 TRPC4beta/mu-opioid, duplicates, 10 µM, confirmation (AID 2426); settings: Fluo4 calcium fluorescence, at 10 µM; stronger effect = higher value;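 as to activation: percent rise of integrated ratio over buffer wells lacking compound which define 0%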
[2] = tested on: transient receptor potential cation channel C4 beta (TRPC4), mouse; assay: TRPC4 cation channel opening, second retest – cell-based, second round, Fluo4, HEK293 TRPC4beta/mu-opioid, 1 µM, confirmation (AID 2461;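 active = primary screen active and over 50% activation in each of two duplicate runs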;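 as to activation: 0% = wells without test compound as baseline of integrated fluorescence ratio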); settings: Fluo4 calcium fluorescence, at 1 µM; stronger effect = higher value
[3] = tested on: TRPC4 (transient receptor potential cation channel C4 beta), mouse; assay: potentiation of DAMGO EC20 TRPC4 response – cell-based, second round, Fluo-4, HEK293 TRPC4beta/mu-opioid, 1 µM, confirmation (AID 2554;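 active = primary screen hit whose fluorescence ratio, in both repeats, exceeds the weak agonist control mean by 3 SD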); settings: DAMGO EC20, Fluo-4 calcium flux, at 1 µM; stronger effect = higher value
[4] = tested on: TRPC4 beta (transient receptor potential cation channel C4), mouse; assay: potentiation of DAMGO EC20 TRPC4 response – cell-based, Fluo-4, HEK293 TRPC4beta/mu-opioid, confirmation (AID 2555;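 active = primary screen hit whose calcium fluorescence ratio, in both repeats, exceeds the weak agonist control mean by 3 SD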); settings: DAMGO EC20, Fluo-4 calcium flux, at 10 µM; stronger effect = higher value
[5] = target: Short transient receptor potential channel 4 (Mus musculus) (UniProt Q9QUQ5); assay: blockers of DAMGO-evoked TRPC4 calcium flux – cell-based, Fluo4, HEK293 TRPC4beta/mu-opioid, confirmation (AID 2636;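 active = calcium signal cut by more than 3 SD below the full-agonist control yet still positive, in both repeats and the earlier primary screen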); settings: at 10 µM; stronger effect = higher value
[6] = target: Short transient receptor potential channel 4 (Mus musculus) (UniProt Q9QUQ5); assay: blockers of DAMGO-evoked TRPC4 calcium flux – cell-based, second round, Fluo4, HEK293 TRPC4beta/mu-opioid, 1 µM, confirmation (AID 2637;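 active = calcium signal ratio cut to more than 3 SD under the fully stimulated control mean yet still positive, in both repeats and the primary screen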); settings: at 1 µM; stronger effect = higher value
[7] = target: Short transient receptor potential channel 4 (Mus musculus) (UniProt Q9QUQ5); assay: potentiation of DAMGO-evoked TRPC4 calcium signal – cell-based, HEK293 TRPC4/mu-opioid, Fluo-4 calcium, EC20 DAMGO, dose response (AID 434941;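 active = earlier screen potentiator hit that boosts the TRPC4 ion channel at some dose, with a dose response; inactive = no potentiation, no dose response, or not a prior hit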;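 also: calcium entry triggered by an EC20 dose of DAMGO at the co-expressed mu-opioid receptor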)
[8] = target: Short transient receptor potential channel 4 (Mus musculus) (UniProt Q9QUQ5); assay: block of DAMGO-driven TRPC4 calcium entry – cell-based, HEK293 TRPC4/mu-opioid, Fluo-4 calcium, dose response (AID 434942;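 active = primary screen inhibitor hit that blocks the TRPC4 channel at some tested dose, yielding a dose curve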)
[9] = target: Short transient receptor potential channel 6 (Mus musculus) (UniProt Q61143); assay: TRPC6 blockade by TRPC4 inhibitor hits – cell-based, HEK293, membrane potential dye, duplicate, selectivity assay for TRPC4 inhibitor project, confirmation (AID 434948;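 active = active in primary screen and both duplicates, each dropping signal beyond three positive-control SD with fluorescence still positive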); settings: HEK293 TRPC6, membrane potential dye fluorescence, at 10 µM, stimulated with maximal-effect acetylcholine; stronger effect = higher value
[10] = target: Short transient receptor potential channel 6 (Mus musculus) (UniProt Q61143); assay: TRPC6 opening by TRPC4 activator hits – cell-based, HEK293, membrane potential dye, duplicate, selectivity assay for TRPC4 activator project, confirmation (AID 434950;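 active = membrane potential signal rise above negative control mean plus 3 SD in both duplicates, also active in the earlier TRPC4 screen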;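 as to activation: 0% = buffer only wells and 100% = acetylcholine maximal-effect wells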); settings: HEK293 TRPC6, membrane potential fluorescence, at 10 µM; activation: stronger effect = higher value; outcome: activation
[11] = target: Short transient receptor potential channel 6 (Mus musculus) (UniProt Q61143); assay: positive modulators of mouse TRPC6 channel – HEK293 cells, membrane potential dye, duplicate, selectivity assay for TRPC4 potentiator project, confirmation (AID 434952;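 active = compound raising the membrane signal above positive-control mean plus 3 SD in both repeats, and a primary screen hit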); settings: HEK293 TRPC6, membrane potential dye fluorescence, at 10 µM, maximal acetylcholine added after compound; stronger effect = higher value
[12] = target: Short transient receptor potential channel 4 (Mus musculus) (UniProt Q9QUQ5); assay: calcium flux activators in TRPC4/5HT1a cells, counter-screen for TRPC4 activator project, cell-based, second counter screen, HEK293 TRPC4/5HT1a, Fluo-4 (AID 434977;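 active = calcium signal rise above buffer-control mean plus 5 SD in both duplicates, and also a hit in the primary screen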;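 as to activation: plate controls were assay buffer for no effect and maximal serotonin response for full effect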); settings: Fluo-4 calcium flux, at 10 µM; stronger effect = higher value
[13] = serotonin-gated TRPC4 signal block – cell-based, second counter screen, HEK293 TRPC4/5HT1a, Fluo-4, counter-screen for TRPC4 inhibitor project, confirmation (AID 434978;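 active = primary screen active whose calcium signal fell more than 3 SD beyond the full-serotonin control mean in both duplicate plates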;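 also: serotonin given first at submaximal then at maximal dose after compound preincubation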); settings: Fluo-4 calcium flux, at 10 µM, serotonin added to trigger calcium flux; stronger effect = higher value
[14] = tested on: TRPC4 (mouse), co-expressed with 5HT1a in HEK293; assay: enhancement of serotonin-evoked TRPC4 response – cell-based, second counter screen, HEK293 TRPC4/5HT1a, Fluo-4, counter-screen for TRPC4 potentiator project, confirmation (AID 434979;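 active = signal rise over 3 SD above mean of control wells given weak agonist, in both repeats and first screen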); settings: Fluo-4 calcium flux, at 10 µM, serotonin added at its EC20 dose; stronger effect = higher value
[15] = nonspecific calcium rise without TRPC4 – cell-based, HEK293 mu-opioid receptor line, counter-screen for TRPC4 activator project, confirmation (AID 449723;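 active = hit in primary screen, with calcium signal over 5 SD above buffer well mean in both duplicates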;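 also: counter screen cells carry the mu-opioid receptor alone and lack TRPC4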); settings: HEK293 mu-opioid cells, Fluo-4 calcium fluorescence, at 10 µM; stronger effect = higher value
[16] = nonspecific potentiation of DAMGO calcium response – cell-based, HEK293 mu-opioid receptor line, counter-screen for TRPC4 allosteric potentiator project, confirmation (AID 449724;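 active = calcium signal rise more than 3 SD above the low-dose agonist control mean, in both duplicate plates and the primary screen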); settings: HEK293 mu-opioid receptor cells, Fluo-4 calcium flux, at 10 µM, compound added before EC20 DAMGO stimulus; stronger effect = higher value

Short transient receptor potential channel 4 (Mus musculus), sequence (Q9QUQ5 whole entry, looked up): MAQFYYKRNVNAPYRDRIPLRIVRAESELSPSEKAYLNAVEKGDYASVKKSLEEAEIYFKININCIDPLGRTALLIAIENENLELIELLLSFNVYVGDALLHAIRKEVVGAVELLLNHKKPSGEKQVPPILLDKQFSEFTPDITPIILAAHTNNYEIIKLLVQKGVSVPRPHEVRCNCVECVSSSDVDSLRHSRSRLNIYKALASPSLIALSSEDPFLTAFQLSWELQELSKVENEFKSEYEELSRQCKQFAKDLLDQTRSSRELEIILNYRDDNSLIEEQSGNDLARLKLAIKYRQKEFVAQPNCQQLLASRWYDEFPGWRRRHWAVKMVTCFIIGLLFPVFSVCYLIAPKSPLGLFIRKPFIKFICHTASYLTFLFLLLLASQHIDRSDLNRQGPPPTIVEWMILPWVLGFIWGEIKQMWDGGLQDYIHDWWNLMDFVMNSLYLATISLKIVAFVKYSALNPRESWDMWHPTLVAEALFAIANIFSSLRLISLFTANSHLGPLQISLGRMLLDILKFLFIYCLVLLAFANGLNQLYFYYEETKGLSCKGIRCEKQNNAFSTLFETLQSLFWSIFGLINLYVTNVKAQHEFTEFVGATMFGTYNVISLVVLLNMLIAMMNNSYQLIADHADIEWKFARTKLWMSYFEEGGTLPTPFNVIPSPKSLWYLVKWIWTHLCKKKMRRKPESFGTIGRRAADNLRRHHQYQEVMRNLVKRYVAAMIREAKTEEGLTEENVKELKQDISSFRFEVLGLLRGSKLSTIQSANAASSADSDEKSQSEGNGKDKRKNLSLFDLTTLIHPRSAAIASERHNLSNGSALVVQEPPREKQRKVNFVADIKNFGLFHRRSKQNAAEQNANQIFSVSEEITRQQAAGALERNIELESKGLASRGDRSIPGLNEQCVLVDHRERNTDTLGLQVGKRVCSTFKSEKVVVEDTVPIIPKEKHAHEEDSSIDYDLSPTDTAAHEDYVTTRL
Short transient receptor potential channel 6 (Mus musculus), sequence (Q61143 whole entry, looked up): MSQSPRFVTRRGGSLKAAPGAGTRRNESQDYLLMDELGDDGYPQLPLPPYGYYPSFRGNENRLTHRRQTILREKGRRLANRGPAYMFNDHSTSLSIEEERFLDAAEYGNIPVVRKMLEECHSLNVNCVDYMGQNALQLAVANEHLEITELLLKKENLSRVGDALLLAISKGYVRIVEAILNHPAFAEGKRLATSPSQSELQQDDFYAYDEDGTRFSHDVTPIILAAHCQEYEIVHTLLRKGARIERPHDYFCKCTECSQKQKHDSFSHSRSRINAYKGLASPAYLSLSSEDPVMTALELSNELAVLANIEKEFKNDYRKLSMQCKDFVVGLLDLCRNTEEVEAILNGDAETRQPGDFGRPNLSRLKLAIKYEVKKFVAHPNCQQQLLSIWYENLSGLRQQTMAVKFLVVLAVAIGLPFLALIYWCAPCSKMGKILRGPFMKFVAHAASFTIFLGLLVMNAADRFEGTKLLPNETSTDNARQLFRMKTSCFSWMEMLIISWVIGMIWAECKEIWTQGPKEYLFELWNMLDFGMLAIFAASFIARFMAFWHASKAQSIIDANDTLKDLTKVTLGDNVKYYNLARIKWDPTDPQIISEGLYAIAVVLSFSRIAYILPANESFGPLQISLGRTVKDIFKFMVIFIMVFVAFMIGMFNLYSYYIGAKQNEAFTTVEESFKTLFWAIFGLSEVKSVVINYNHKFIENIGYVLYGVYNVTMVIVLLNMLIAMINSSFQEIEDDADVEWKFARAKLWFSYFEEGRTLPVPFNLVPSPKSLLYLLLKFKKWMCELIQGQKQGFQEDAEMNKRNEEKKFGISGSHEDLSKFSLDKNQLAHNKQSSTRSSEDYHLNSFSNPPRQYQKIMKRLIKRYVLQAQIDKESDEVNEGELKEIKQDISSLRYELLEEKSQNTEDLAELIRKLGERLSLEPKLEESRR

Cc1cccc(NC(=S)NCC(c2cccnc2)N(C)C)c1C (stereo not given)
active: activation [1] 82% | activation [2] 106%
inactive: outcome [3] | outcome [4] | outcome [5] | outcome [6] | outcome [7] | outcome [8] | outcome [9] | outcome [10] | outcome [11] | outcome [12] | outcome [13] | outcome [14] | outcome [15] | outcome [16]

CCOC(=O)C1(CCOc2ccccc2)CCN(Cc2cnc(C)s2)CC1
inactive: outcome [2] | outcome [3] | outcome [4] | outcome [5] | outcome [6] | outcome [7] | outcome [8] | outcome [9] | outcome [11] | outcome [13] | outcome [14] | outcome [15] | outcome [16]
active: activation [1] 66% | activation [10] 59.5% | activation [12] 5.79%

CNC[C@H](CC1CCCCC1)NC[C@H](Cc1ccccc1)NCCC12CC3CC(CC(C3)C1)C2
active: activation [1] 219% | activation [12] 63.4% | activation [15] 51.7%
inactive: outcome [2] | outcome [3] | outcome [4] | outcome [5] | outcome [6] | outcome [7] | outcome [8] | outcome [9] | outcome [10] | outcome [11] | outcome [13] | outcome [14] | outcome [16]

COc1ccc(CCN(C)CCC(=O)Nc2c(C)cc(C)cc2C)cc1OC
inactive: outcome [1] | outcome [2] | outcome [3] | outcome [4] | outcome [5] | outcome [6] | outcome [7] | outcome [8] | outcome [9] | outcome [11] | outcome [13] | outcome [14] | outcome [15] | outcome [16]
active: activation [10] 48.5% | activation [12] 58.1%

CC(=O)N1CCc2cc(Br)cc(S(=O)(=O)NCCCN(C)Cc3ccccc3)c21
active: activation [1] 87% | activation [2] 72% | activation [12] 27.8%
inactive: outcome [3] | outcome [4] | outcome [5] | outcome [6] | outcome [7] | outcome [8] | outcome [9] | outcome [10] | outcome [11] | outcome [13] | outcome [14] | outcome [15] | outcome [16]

COc1ccccc1C(=O)NNC(=S)NC(=O)c1cccs1
inactive: outcome [2] | outcome [3] | outcome [4] | outcome [5] | outcome [6] | outcome [7] | outcome [8] | outcome [9] | outcome [10] | outcome [11] | outcome [13] | outcome [14] | outcome [16]
active: activation [1] 74% | activation [12] 59.6% | activation [15] 13.9%

Cn1c(-c2cccc3ccccc23)n[nH]c1=S
active: activation [1] 117% | activation [2] 97% | activation [12] 30.5%
inactive: outcome [3] | outcome [4] | outcome [5] | outcome [6] | outcome [7] | outcome [8] | outcome [9] | outcome [10] | outcome [11] | outcome [13] | outcome [14] | outcome [15] | outcome [16]

CN(CCc1ccccn1)C(=O)CC1C(=O)NCCN1Cc1ccccc1C(F)(F)F (stereo not given)
inactive: outcome [2] | outcome [3] | outcome [4] | outcome [5] | outcome [6] | outcome [7] | outcome [8] | outcome [9] | outcome [10] | outcome [11] | outcome [13] | outcome [14] | outcome [15] | outcome [16]
active: activation [1] 178% | activation [12] 50.4%

COc1cc(OC)c(CN2CCC(Cc3ccccc3)CC2)cc1Br
active: activation [1] 121% | activation [10] 43.5% | activation [12] 44.9%
inactive: outcome [2] | outcome [3] | outcome [4] | outcome [5] | outcome [6] | outcome [7] | outcome [8] | outcome [9] | outcome [11] | outcome [13] | outcome [14] | outcome [15] | outcome [16]

C#Cc1cccc(C(=O)NC2CCCN(C3Cc4ccccc4C3)C2)c1 (stereo not given)
active: activation [1] 191% | activation [2] 94% | activation [10] 59% | activation [12] 111%
inactive: outcome [3] | outcome [4] | outcome [5] | outcome [6] | outcome [7] | outcome [8] | outcome [9] | outcome [11] | outcome [13] | outcome [14] | outcome [15] | outcome [16]

O=C(O)c1ccc(-c2ccc(/C=c3/sc4nc5ccccc5n4c3=O)o2)cc1Cl
inactive: outcome [1] | outcome [2] | outcome [3] | outcome [5] | outcome [6] | outcome [7] | outcome [8] | outcome [9] | outcome [13] | outcome [14] | outcome [16]
active: potentiation [4] 10% | activation [10] 218% | potentiation, percent of control [11] 166% | activation [12] 46.3% | activation [15] 40.9%

CCCN(CCC)CCNC(=S)Nc1ccc2nc3n(c(=O)c2c1)CCCCC3
active: activation [10] 47% | activation [12] 7.78%
inactive: outcome [1] | outcome [2] | outcome [3] | outcome [4] | outcome [5] | outcome [6] | outcome [7] | outcome [8] | outcome [9] | outcome [11] | outcome [13] | outcome [14] | outcome [15] | outcome [16]

CCOC(=O)[C@@H]1CCNC[C@@H]1c1ccccc1
inactive: outcome [3] | outcome [4] | outcome [5] | outcome [6] | outcome [7] | outcome [8] | outcome [9] | outcome [11] | outcome [12] | outcome [13] | outcome [14] | outcome [15] | outcome [16]
active: activation [1] 217% | activation [2] 83% | activation [10] 30.5%

CCN1CCN(c2ccc(S(=O)(=O)N3CCCCC3)cc2NC(=O)C(C)Oc2ccc(F)cc2)CC1 (stereo not given)
active: activation [1] 185% | activation [10] 32.5% | activation [12] 9.95%
inactive: outcome [2] | outcome [3] | outcome [4] | outcome [5] | outcome [6] | outcome [7] | outcome [8] | outcome [9] | outcome [11] | outcome [13] | outcome [14] | outcome [15] | outcome [16]

CCCN(CCC)CCCNC(=O)C1CCC(CNS(=O)(=O)c2cccc3nsnc23)CC1 (stereo not given)
active: activation [1] 83% | activation [2] 52% | activation [12] 29.2%
inactive: outcome [3] | outcome [4] | outcome [5] | outcome [6] | outcome [7] | outcome [8] | outcome [9] | outcome [10] | outcome [11] | outcome [13] | outcome [14] | outcome [15] | outcome [16]
